# Laboratory results reported in the supplement of paper PMC10338343.
# ± gives the standard deviation.
# Test system: EfPiwi piRISC loaded with piRNA #1 (26 nt)
# Assay: pre-steady-state target cleavage rate (min^-1); auxiliary factor: 500 nM Ephydatia muelleri Gtsf1; guide: piRNA #1 5'p-UGAGGUAGUAGGUUGUAUAGUAUCCA; MIWI and MILI are mouse PIWI proteins and EfPiwi is from a freshwater sponge; tags in brackets are library labels; higher = faster piRNA-guided slicing of the target
# Method in brief: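 For Cleave-'n-Seq, a transcribed, DNA-blocked target RNA library […] met 1 nM active affinity-purified piRISC with one synthetic guide at 33 °C for 0–8 or 0–960 min in HEPES–potassium acetate buffer, with or without 500 nM GTSF1 partner protein. Uncleaved targets were sequenced and normalised to depth and weakly complementary targets, with three trials pooled and k3 capped at 0.0001 min^-1. A burst-and-steady-state fit supplied the pre-steady-state cleavage rate.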
row,Sequence,pre-steady-state target cleavage rate
1,GGAGACGAUACUAUAGAUCCUACUACCUCA,0.00498 ± 0.0016
2,GGAGUGCAUACUAUACAACCUACAACCUCA,0.00301 ± 0.0024
3,GGAGACGAUACUAUACAACCUAGUACGUCA,0.00328 ± 0.0016
4,GGAGAGGAUACUAUACAACCUAGUUCCUCA,0.00396 ± 0.0022
5,GGAGUGGAUACUAUUACAACCUACUACCUCA,0.131 ± 0.047
6,GGAGACCUAUGAUAUGUUCCUACUACUCUCA,< 0.0001
7,GGAGACGCAUACUAUACAACCUACUACCUCA,0.0478 ± 0.018
8,GGAGUGGAUACUAUACAACCUACAACCACA,0.00247 ± 0.0019
9,GGAGACGAUACUAUACAACGCUACUACCUCA,0.00969 ± 0.0037
10,GGAGUGGAUACUAUACAAGCAACUACCUCA,0.00256 ± 0.0013
11,GGAGUGGAUACUAUAGAACCUACUACGUCA,0.00205 ± 0.0016
12,GGAGACCAAACUAUACAACCAACUACCUCA,0.00588 ± 0.003
13,GGAGUGGUUACUAUACAACCUACUACCUGA,0.00386 ± 0.0014
14,GGAGAGGAUACUAUACAACCUAGAACCUCA,0.00379 ± 0.0022
15,GGAGACGAUACUAUACAACCUUGUACCUCA,0.00308 ± 0.002
16,GGAGACCUAUGUAUAGAACCUUCUACCUCA,< 0.0001
17,GGAGACCAUACUAUACAACGCUACUACCUCA,0.0082 ± 0.0044
18,GGAGAGGAUACUAUACAAUCCUACUACCUCA,0.00878 ± 0.0059
19,GGAGUGGAUACAUUACAACCUACUACCUCA,0.00715 ± 0.0034
20,GGAGAGGAUACUAUGACAACCUACUACCUCA,0.102 ± 0.041
21,GGAGACCUAACUAUACAACCUAGUACGUCA,0.00403 ± 0.0029
